Sampled rows, rich in hits. Any-hit rate of the full collection: about 1.1%.
12-LOX inh: inhibitors of human 12S-lipoxygenase ALOX12; P18054; purified 12hLO, xylenol orange hydroperoxide absorbance; Potency, µM (titrated, usually from 108 µM), for the others: at the top dose activity change, negative = inhibition, actives largely listed as inhibitors; actives 1.1% (n = 580,000); AID 1671190; also: % is scaled to controls: 0 for no effect and ±100 for the full control effect
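Purified human 12hLO at 150 nM in 25 mM Hepes, 0.01% Triton X-100, pH 7.0, preincubated 15 min at room temperature with compound. Reaction started with 40 uM arachidonic acid, 30 min at room temperature. Hydroperoxide measured by Fe-xylenol orange, 573/405 nm absorbance ratio.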
GRP78 ERSR act: inducers of ER stress response in human glioma cells. actives 0.02% (n = 420,000). U87-MG GRP78 promoter luciferase reporter, 16 h. Potency, µM, inactives show at the top dose activation, usual class: activators; also: series mostly up to about 76 µM; % of control where 0% means no effect; nearly all actives have a fitted effect of over 35% in size
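Stably transfected U87-MG human glioma cells carrying a GRP78-based luminescent sensor were seeded at 1000 cells/well, pin-dosed with compounds and incubated 16 h. Luciferase reagent was then added, and end-point luminescence was read after 10 min at room temperature.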
Apoferritin bind: binds horse apoferritin like a general anesthetic; P02791; apoferritin/1-aminoanthracene competitive binding, fluorescence; Potency, µM (top dose mostly 77.5 µM), without a hit: top-dose activity change, negative = displacement, hits mostly inhibitors; actives 0.074% (n = 350,000); AID 485281; also: % is scaled to controls: 0 for no effect and ±100 for the full control effect; nearly all actives have a fitted effect of over 20% in size
Target sequence (P02791 2-175 limits assumed): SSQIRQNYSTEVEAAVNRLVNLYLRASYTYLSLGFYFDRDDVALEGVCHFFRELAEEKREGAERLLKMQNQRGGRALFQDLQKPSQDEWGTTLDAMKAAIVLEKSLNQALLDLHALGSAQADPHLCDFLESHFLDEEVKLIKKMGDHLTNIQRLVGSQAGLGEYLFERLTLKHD
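Read-out: endpoint 1-AMA fluorescence, excitation 380 nm and emission 535 nm, after compounds sit 10 min at room temperature with 10 uM horse-spleen apoferritin in 50% saturated 1-AMA/PBS. Values come from four-parameter Hill fits.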
Chronic BCR inh: blocks chronic active B-cell receptor signaling. Potency, µM (doses to about 46.1 µM), for inactives: at the highest dose activity change, negative = inhibition, most hits filed as inhibitors. AID 493014. actives 0.05% (n = 340,000). ABC-DLBCL IkBa-CBG/CBR reporter, luminescence ratio, 4 h; active = well fitted inhibition curve with a large enough effect in the signal ratio, with a control signal flat, not every such curve was filed as active; inconclusive = small, poorly fitted or top-dose-only effect, or effect the other way, or a change in a side signal; the % refers to the signal ratio;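 also: plate controls were basal doxycycline-induced cells for no effect and cells given 10 µM MG132 for full effect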
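Compounds up to 46 uM were incubated four hours with TMD8 cells whose green CBG68 luciferase is fused to IkappaBalpha; red CBR luminescence normalised the signal, and concentration-effect curves were fitted to fusion, red and ratio data.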
* marks the source's active call; other numbers are inactive results; ? = inconclusive; . = no result given; ! = a repeat was not active; [ ] = dose if it differs, or a comment. Unless noted, calls follow the shape of the dose curve; as a rule, active = well fitted curve in the direction sought with a large enough effect; inconclusive = small, poorly fitted or top-dose-only effect, or another doubt; inactive = no such curve, though single readings can be large; an effect the other way counts as inactive or inconclusive. Potency is read from the fitted curve at half-maximal effect.

SMILES | 12-LOX inh | GRP78 ERSR act | Apoferritin bind | Chronic BCR inh
Cc1nc(-c2ccc(N(C)C)cc2)cc([C@H]2CN3CC[C@H]2C[C@@H]3CNC(=O)C(C)(C)C)n1 | 83%[176 µM] | . | . | .
COC1C(OC(=O)c2ccc(C)[nH]2)C(O)C(Oc2ccc3c(O)c(NC(=O)c4ccc(O)c(CC=C(C)C)c4)c(=O)oc3c2Cl)OC1(C)C (configuration not stated) | 40µM* | 1% | 1% | ?
O=C1NC(=S)NC(=O)C1=Cc1ccc(Br)s1 | 16µM* | -13% | -8% | -3%
CCOC(=O)C1=CC(=C2C(=O)N(CC)C(=S)N(CC)C2=O)c2ccccc2O1 | 18µM* | -1% | -14% | -6%
O=C(Cc1cccc(F)c1)N1CCC2(CC1)NCc1ccccc1-n1ccnc12 | 3% | . | . | .
COc1ccccc1N1CCN(C(=O)[C@H]2CN3CCC2C[C@@H]3Cn2cc(CCO)nn2)CC1 (some centres not stated) | 20% | . | . | .
CCc1ccccc1N1C(=O)/C(=C/c2ccc(N3CCN(C)CC3)o2)C(=O)NC1=S | ? | -2% | -1% | ?
CN1CCN2C(=O)N(c3ccccc3)C[C@H]2C1 | 45%[176 µM] | . | . | .
CC1=C(C(=O)O)N2C(=O)C(NC(=O)CCCC(=O)O)C2SC1 (configuration not stated) | 28µM* | -3% | -5% | ?
CCc1ccc(CNCCc2c[nH]c3ccccc23)cc1 | 0.89µM*! | -4% | -16% | ?
CC(=O)N1CCCSC1=Nc1ccccc1 | 10% | -4% | -8% | 1%
O=C1NC(=O)C(=Cc2csc3ccccc23)C(=O)N1 | 40µM* | -11% | ? | ?
Cc1ccc(-n2nnnc2C2(NC(C)C)CCCCC2)cc1 | 5% | . | . | .
COc1cc2c(cc1OCc1ccc(Cl)cc1)N(Cc1ccccc1)CC21CCN(C(C)=O)CC1 | 32µM* | . | . | .
Cn1c(O)c(C(=N)COc2ccccc2)c(=O)n(C)c1=O | 12% | -1% | -4% | 4%
NS(=O)(=O)c1ccc(-c2ccc(C=C3C(=O)NC(=O)NC3=O)o2)cc1 | 0% | -2% | ? | -2%
NC[C@H](CS(=O)(=O)O)c1ccc(Cl)cc1 | 0% | -5% | . | .
CCNC(=O)N1Cc2ccccc2-n2nncc2C1 | -29% | -3% | . | .
O=c1[nH]c(=S)n(Cc2ccc(F)cc2)c(O)c1/C=N/N1CCCCCC1 | 35µM* | 0% | -1% | 4%
O=[N+]([O-])/C=C\c1ccc2c(c1)OCO2 | 11µM* | . | . | .
CC(C)[C@H]1C(=O)N[C@H](CO)Cc2c[nH]c3cccc(c23)N1C | 40µM* | . | . | .
COc1ccccc1-c1cc([C@H]2CN3CC[C@H]2C[C@@H]3COC(=O)Nc2ccc(C(C)C)cc2)nc(C)n1 | 45µM* | . | . | .
CC(C)CCOc1cccc(CCN)c1 | 4% | . | . | .
c1ccc(CNCCc2c[nH]c3ccccc23)cc1 | ? | 0% | -16% | 2%
O=C1NC(=O)C(=Cc2ccc(-c3ccccc3[N+](=O)[O-])o2)C(=O)N1 | ? | -3% | -1% | 1%
SMILES | 12-LOX inh | GRP78 ERSR act | Apoferritin bind | Chronic BCR inh
COc1ccc(N2C(=O)/C(=C/c3ccc(OC)c(OC)c3)C(=O)NC2=S)cc1 | 50µM* | 0% | -8% | 1%
O=Cc1c(C(=O)O)n(Cc2ccc(Cl)cc2)c2ccccc12 | 11µM* | -3% | 0% | 4%
Cc1nc(-c2cccs2)cc([C@H]2CN3CC[C@H]2C[C@@H]3COC(=O)Nc2ccc(C(C)C)cc2)n1 | 45µM* | . | . | .
N#C/C(=N\Nc1ccc(S(=O)(=O)N2CCc3ccccc32)cc1)C(N)=S | 16µM* | -4% | ? | ?
C[n+]1ccc(-c2ccncc2)cc1 | 13µM* | -4% | -7% | 0%
Cc1ccc(Sc2ccc(C=C3C(=O)N(C)C(=O)N(C)C3=O)o2)cc1 | 35µM* | -2% | ? | 2%
CCCNC1CCc2ccccc2C1 (configuration not stated) | 72% | . | . | .
CC(C)CCN1CC2(C1)C(=O)Nc1ccccc12 | 2%[12.5 µM] | . | . | .
COc1ccc(-c2cc([C@H]3CN4CC[C@H]3C[C@@H]4CNC(=O)NC(C)C)nc(C)n2)cc1OC | 32µM* | . | . | .
O=C(O)c1ccccc1-c1ccc(C=C2C(=O)N(c3ccccc3)C(=S)N(c3ccccc3)C2=O)o1 | 32µM* | -8% | -17% | ?
C/C(=N\NC(N)=S)C12CC3CC(CC(C3)C1)C2 | ? | 0% | 8.9µM* | 4%
COc1ccccc1C(=O)N1[C@H]2CC[C@@H]1c1cnc(-c3ccc(F)cc3)nc1C2 | 9% | . | . | .
O=c1[nH]c(=S)n(Cc2ccc(F)cc2)c(O)c1C=NCc1ccc2c(c1)OCO2 | 203% | -8% | -1% | 1%
Cc1nn(-c2cccc(Cl)c2)c2c1C(c1ccsc1)SCC(=O)N2 (configuration not stated) | -30% | . | . | .
CCN1C(=O)C(=C2C=C(C)OC(C)=C2)C(=O)N(CC)C1=S | -7% | 0% | -6% | 1%
O=C1NC(=O)C(=Cc2ccc(-c3cc(Cl)ccc3[N+](=O)[O-])o2)C(=O)N1 | 6.3µM* | -5% | -10% | 2%
Clc1ccccc1CNCCc1c[nH]c2ccccc12 | -7% | 0% | . | .
C/C=C/c1ccc2c(c1)OCO2 | -7% | -4% | 1% | -7%
COC(=O)c1c(C)n(Cc2ccc3c(c2)OCO3)c2ccc(O)cc12 | 13µM* | -1% | 0% | 2%
Cc1ccc(OP2(=O)Nc3cc(C)c(C)cc3S2)cc1 (configuration not stated) | 20µM* | 7% | . | .
CCOc1ccccc1N=C1SCCCN1C | 7.1µM* | -6% | -8% | -2%
Cc1ccc2c(c1)NP(=S)(Oc1ccccc1)N2 (configuration not stated) | -23% | 1% | . | .
COc1ccc(CN2CCN(C(=O)Cc3ccccc3)CC2)cc1OC | ? | 0% | . | .
Cc1cccc(N2C(=O)/C(=C/c3ccc(N4CCN(C)CC4)o3)C(=O)NC2=S)c1C | 45µM* | 0% | -12% | ?
Cn1c(O)c(C(=Nc2ccccc2)SCc2ccc(Cl)cc2)c(=O)n(C)c1=O | 16µM* | -5% | 1% | ?
Cc1cccc(-n2c(/C=C/c3ccco3)nc3ccccc3c2=O)c1 | 25µM* | . | . | .
C[N+](C)(Cc1ccccc1)CC(Br)CBr (configuration not stated) | -46% | . | . | .
CCOc1cc(CN2CCN(C(=O)Cc3ccccc3)CC2)ccc1OC | 0.5µM* | -3% | 0% | -2%
O=C1NC2(CCN(Cc3cccnc3)C2)COc2ccccc21 (configuration not stated) | 84%[176 µM] | . | . | .
